# Hits are enriched below; roughly 2.4% of the tested compounds scored in any of these assays.
# TRHR PAM – qHTS for Small Molecule Agonists and Allosteric Enhancers of Human TRH Receptor: Primary Screen for Enhancers; TRHR cells, fluo-8 calcium fluorescence, EC20 TRH enhancement; hit rate 0.66% among 360,000; AID 493056, 2011; Thyrotropin-releasing hormone receptor (Homo sapiens), P34981; enhancement, % at 2 µM; in the data active = enhancement above about 30%; also: 0% is about no effect
#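 Enhancer read-out: after compound pinning and an initial kinetic agonist-mode read, an EC20 of TRH (10 nM final) was injected and fluo-8 calcium signal (Ex 480/Em 530) followed at 1 s/cycle for 100 cycles in TRHR-expressing cells.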
# GLP-1R agonist – qHTS of GLP-1 Receptor Agonists; Potency, µM (series often up to 45.6 µM), without a hit: at the highest dose activation, most hits filed as activators; Glucagon-like peptide 1 receptor (Homo sapiens), P43220; HEK293 GLP-1R CRE-luciferase, luminescence, 4-6 h; cells express a hypersensitive GLP-1R form; hit rate 0.007% among 380,000; also: potency is read from the fitted curve at half-maximal effect; % of control where 0% means no effect
# Target sequence (P43220 whole entry, looked up): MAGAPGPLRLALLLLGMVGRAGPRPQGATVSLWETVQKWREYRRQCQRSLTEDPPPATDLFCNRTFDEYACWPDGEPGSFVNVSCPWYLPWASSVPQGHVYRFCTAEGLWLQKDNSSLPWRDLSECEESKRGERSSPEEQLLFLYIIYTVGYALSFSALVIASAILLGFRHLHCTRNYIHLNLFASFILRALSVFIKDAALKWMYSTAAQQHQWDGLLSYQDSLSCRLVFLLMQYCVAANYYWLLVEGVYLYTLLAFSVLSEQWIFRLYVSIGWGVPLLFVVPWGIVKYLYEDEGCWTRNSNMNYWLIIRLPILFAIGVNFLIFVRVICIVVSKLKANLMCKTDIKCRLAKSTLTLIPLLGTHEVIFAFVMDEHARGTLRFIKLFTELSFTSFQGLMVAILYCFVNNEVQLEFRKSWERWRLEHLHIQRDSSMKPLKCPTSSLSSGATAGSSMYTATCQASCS
# GLP1R cytotox – qHTS of GLP-1 Receptor Inverse Agonists: Cytotox Screen; HEK293 cAMP-luciferase reporter cells, luminescence, 24 h; Potency, µM (top dose mostly 38.3 µM), inactives show top-dose activity change, negative = inhibition, most hits filed as inhibitors; hit rate 0.13% among 410,000;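 also: loss of luciferase light is scored as toxicity; potency is read from the fitted curve at half-maximal effect; % is scaled to controls: 0 for no effect and ±100 for the full control effect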
#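 Compound-treated cells are incubated 24 hr at 37 deg C under 5% CO2 after a 12 hour attachment period, then luciferase detection reagent is added and luminescence is measured following 12 min at room temperature; lowered signal indicates toxicity.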
# GLP-1R inv ag – qHTS of GLP-1 Receptor Inverse Agonists (Inhibition Mode). HEK293 GLP-1R CRE-luciferase, luminescence, 24 h; GLP-1R form is constitutively active. AID 624417, 2012. hit rate 1.6% among 410,000. Potency, µM (titrated, usually from 38.3 µM), for inactives: at the highest dose activity change, negative = inhibition, actives largely listed as inhibitors; also: potency is read from the fitted curve at half-maximal effect; % is scaled to controls: 0 for no effect and ±100 for the full control effect; nearly all actives have a fitted effect of over 55% in size
#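 Cells are plated, allowed 12 hours at 37 deg C, then treated with compounds for 24 hr before luciferase detection reagent is added and luminescence is read after 12 min at room temperature. The HEK293 line carries constitutively active GLP-1R with a cAMP-responsive reporter.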
# TRHR agonist – qHTS for Small Molecule Agonists and Allosteric Enhancers of Human TRH Receptor: Primary Screen for Agonists; Thyrotropin-releasing hormone receptor (Homo sapiens), P34981; TRHR cells, calcium flux fluo-8, FDSS agonist mode; activation, % at 2 µM; hit rate 0.18% among 360,000; AID 493084, 2011; in the data active = activation above about 30%; also: 0% is about no effect
#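 Fluo-8-loaded TRHR cells; 10 s baseline, compound added, kinetic Ca2+ fluorescence read 1/s, agonist mode.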
# PTHR1 agonist – qHTS for PTHR1 Agonists: Primary Screen. HEK293 GP2 PTHR1 cells, GloSensor cAMP luminescence, 1 h. Parathyroid hormone/parathyroid hormone-related peptide receptor (Homo sapiens), Q03431. hit rate 0.075% among 410,000. Potency, µM (top dose mostly 115 µM), without a hit: at the top dose activation, most hits filed as activators; also: potency is read from the fitted curve at half-maximal effect; nearly all actives have a fitted effect of over 55% in size
#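 HEK-293-derived GP2 cells expressing PTHR1 and a GloSensor cAMP reporter, 3,000/well, plated overnight, given luciferin plus IBMX (each 0.5 mM as added) for 1 h at 37 °C, then compound for 1 h at 37 °C. Luminescence was read after 15 min at room temperature.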
# The depositor's hits bear a star; i = inactive; u = inconclusive; x = no result shown; [ ] = remark or other dose. Unless noted, calls follow the shape of the dose curve; as a rule, active = well fitted curve in the direction sought with a large enough effect; inconclusive = small, poorly fitted or top-dose-only effect, or another doubt; inactive = no such curve, though single readings can be large; an effect the other way counts as inactive or inconclusive.
SMILES,TRHR PAM,GLP-1R agonist,GLP1R cytotox,GLP-1R inv ag,TRHR agonist,PTHR1 agonist
Cc1nn2c(=O)c3c4c(sc3nc2n1-c1ccccc1)COC(C)(C)C4,39.5*,-2.1%,4.0%,20.9%,-1.0,-33.2%
O=C1C2CC=CCC2C(=O)N1c1ncn[nH]1 (stereo not given),2.2,-1.2%,6.2%,0.0%,-0.9,-21.9%
CCOC(=O)c1cnc(-n2nc(C)cc2C)nc1NNc1ncc(-c2ccccc2)cn1,0.0,2.7%,u,u,-1.9,i
O=C(C1COc2ccccc2O1)N1CCN(Cc2ccc(Br)cc2F)CC1 (stereo not given),-0.6,6.7%,6.6%,11.2µM*,0.3,-92.1%
CC(=O)Nc1cccc(NC(=O)C2CC(=O)N(CCc3ccc(F)cc3)C2)c1 (stereo not given),17.5,1.6%,0.4%,0.4%,0.6,i
CCC1CCCCN1C(=O)COc1ccc(N(C)S(=O)(=O)c2ccc(C)cc2)cc1 (stereo not given),-1.8,7.9%,3.1%,3.16µM*,-0.4,-4.1%
Cn1ncc2c(=S)nc(Cl)[nH]c21,x,3.9%,u,10µM*,x,i
COc1ccc(-c2nc3ccccc3n2Cc2ccc(C(C)C)cc2)cc1,-3.2,0.6%,2.3%,10µM*,1.7,-20.8%
Cc1cc(N2CCC(C(=O)Nc3ccc(F)cc3)CC2)nc(-c2ccccc2)n1,-0.7,-10.6%,-23.4%,10µM*,1.5,-25.1%
CCOc1ccc(CNC(=O)C2CCCN(c3nc4c(C)cc(C)cc4s3)C2)cc1 (stereo not given),1.3,x,3.0%,9.4%,0.0,22.4%
COc1ccc(NC(=O)CCS(=O)(=O)c2ccccc2Cl)cc1S(=O)(=O)Nc1ccc(Cl)cc1,4.4,9.3%,-29.8%,6.31µM*,0.2,-10.1%
CCC1Nc2ncnc(N3CCCCC3)c2N(Cc2ccc(Br)cc2)C1=O (stereo not given),-6.3,1.2%,-0.1%,u,1.4,i
O=C(N/N=C/c1ccco1)Nc1ccccc1,7.4,10.6%,0.6%,8.0%,0.3,-13.6%
Cc1ccc(C(=O)OCc2cc3ccccc3[nH]c2=O)cc1,37.7*,8.5%,20.1%,2.8%,-0.2,u
O=C1C2C3C=CC(C3)C2C(=O)N1c1ccccc1OS(=O)(=O)c1ccccc1 (stereo not given),1.0,-2.0%,-6.2%[1.53 µM],7.9%,1.1,i
Cc1ccc2c(c1)C(O)(c1c(C)[nH]c3ccccc13)C(=O)N2 (stereo not given),-3.5,-8.2%,-11.7%,3.16µM*,1.0,-5.6%[57.5 µM]
CC1C(=O)C(C)C(c2cc(Br)ccc2O)NC1c1cc(Br)ccc1O (stereo not given),x,6.8%,u,5.01µM*,x,-3.5%
O=C(Nc1cc(S(=O)(=O)N2CCOCC2)ccc1OCC(F)(F)F)C1CCCC1,x,-2.4%,3.5%,0.6%,x,i
Cc1ccc([N+](=O)[O-])cc1N(CC(=O)Nc1ccc(S(=O)(=O)Nc2cccc(C(F)(F)F)c2)cc1)S(C)(=O)=O,3.2,-19.6%,u,1µM*,1.4,-47.6%
CC1CCN(C(c2cccs2)c2nnnn2Cc2ccccc2)CC1 (stereo not given),5.7,-4.3%,-0.4%,10µM*,0.1,-5.9%
Cc1ccc(S(=O)(=O)Nc2cnc3ccccc3c2)cc1,7.4,-5.3%,1.4%,25.5%,1.5,i
CC(C)(C)NCC(O)COc1ccccc1C(C)(C)C (stereo not given),7.2,-1.4%,-6.0%,7.94µM*,1.4,i
CCCn1c(N)c(C(=O)CSc2nnc(N)s2)c(=O)[nH]c1=O,0.0,-0.1%,5.3%,10.7%,0.3,11.8%
CC1(C)CC(=O)C=C(c2cc3ccccc3s2)C1,x,-1.3%,u,11.3%,x,i
O=S(=O)(Nc1cc(C(F)(F)F)ccc1N1CCOCC1)c1ccccc1,-3.9,-1.6%,3.4%,-26.8%,0.2,i
SMILES,TRHR PAM,GLP-1R agonist,GLP1R cytotox,GLP-1R inv ag,TRHR agonist,PTHR1 agonist
Cc1ccc(-c2cc3c(nn2)-c2ccccc2C3=O)cc1,-3.8,-2.2%,1.3%,1.41µM*,-0.2,-90.3%
CS(=O)(=O)N1CCc2cc(C(=O)N3CCN(c4ccccc4)CC3)ccc21,-6.4,-5.5%,-10.1%,-14.5%,-0.8,-15.7%
Cc1cc2cc(CCNC(=O)C(C)C)c(=O)[nH]c2cc1C,x,-7.2%,3.9%,-1.9%,x,-8.9%[57.5 µM]
O=C(NCC1CCCO1)c1cn(-c2ccccc2)nc1-c1ccccc1 (stereo not given),-5.7,-2.9%,0.8%,-16.8%,-1.3,i
COCCC(=O)N1CCC(Oc2ccc(C(=O)N3CCCCCCC3)cc2)CC1,-7.3,11.0%,-0.9%,-12.3%,0.1,u
Cc1ccc2scc(N3CCN(c4ccccc4)CC3)c(=O)c2c1,5.1,x,-4.7%,-6.8%,-0.1,-16.5%
CC(NCC(=O)Nc1ccccc1C(=O)NC1CC1)c1cccc(C(F)(F)F)c1 (stereo not given),-0.5,11.5%,-0.2%,12.6µM*,0.7,-31.1%
O=C(NCCCCc1ccccc1)c1cccc(NC(=O)C2CCC2)c1,x,7.5%,14.1%,13.5%,x,i
CN1CCN(C(=O)CN2C(=O)NC(C)(c3ccc4ccccc4c3)C2=O)CC1 (stereo not given),13.1,1.8%,-13.7%,-9.4%,0.6,i
COCCCN1C(=O)C(=O)/C(=C(/O)c2ccccc2)C1c1ccc2c(c1)OCO2 (stereo not given),17.6,-0.4%,-2.2%,1.2%,0.3,i
CC1=CC(C)(C)n2c(O)c(N=NC(N)=S)c3cccc1c32,-8.9,0.9%,u,4.47µM*,0.0,-6.4%
Cc1cc(Cl)c(OCCn2ccnc2)c(Br)c1,0.0,10.3%,-4.7%,-2.3%,-0.8,-21.1%
CC(C)NC(=S)N=Nc1c(O)[nH]c2ccc([N+](=O)[O-])cc12,10.2,10.3%,2.51µM*,u,-0.3,-25.1%
CC1(C)CC(NC(=O)c2ccccc2C(=O)NC2CC(C)(C)NC(C)(C)C2)CC(C)(C)N1,-0.4,0.0%,2.0%,4.9%,0.5,-21.4%
CCOC(=O)c1c(NC(=O)COc2ccc(Br)cc2)sc(C(C)=O)c1C,-7.2,x,-0.2%,8.7%,0.5,i

# Screening results deposited in PubChem by National Center for Advancing Translational Sciences (NCATS).
